# The supplement of paper PMC12582362
# Counter-ions that a name gives are not always drawn. About 30 (2%) of roughly 1,500 compounds showed activity. The sample as a whole holds a higher share of actives than the screen did. A number with no mark means an inactive call.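 The calls were made as follows: active = robust z-score below -2; a few such results were not called.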
# Test system: optoTopBP1 Flp-In 293 T-REx (HEK293) cells
# Assay: light-induced TopBP1 condensate (nuclear foci) count, plate-normalised robust z-score vs non-control wells; higher = more TopBP1 condensates (negative = condensation inhibitor), active = hit call of the paper
# Settings: 10 µM; incubation time 2 h
row,SMILES,light-induced TopBP1 condensate (z-score)
1,CN1C(=O)COc2c(C(=O)NC3CN4CCC3CC4)cc(Cl)cc21 (stereo not given) [Azasetron hydrochloride],0.519
2,COc1ccc(CCN)cc1OC [Homoveratrylamine],-1.31
3,CC(=O)O[C@H]1C[C@H](O[C@H]2[C@@H](O)C[C@H](O[C@H]3[C@@H](O)C[C@H](O[C@H]4CC[C@@]5(C)[C@H](CC[C@@H]6[C@@H]5C[C@@H](O)[C@]5(C)[C@@H](C7=CC(=O)OC7)CC[C@]65O)C4)O[C@@H]3C)O[C@@H]2C)O[C@H](C)[C@H]1O[C@@H]1O[C@H](CO)[C@@H](O)[C@H](O)[C@H]1O [Lanatoside C],-1.56
4,O=C([O-])c1ccccc1-c1c2cc(Br)c(=O)cc-2oc2[c]([Hg+])c([O-])c(Br)cc12.[Na+].[Na+].[OH-] [Merbromin],-0.221
5,CC(=O)O[C@H]1CC[C@@]2(C)C(=CC[C@@H]3[C@@H]2CC[C@]2(C)C(=O)CC[C@@H]32)C1 [Dehydroisoandosterone 3-acetate],-0.674
6,C[C@]12CC[C@H]3[C@@H](CCC4=CC(=O)CC[C@@H]43)[C@@H]1CC[C@@H]2O [Nandrolone],2.28
7,C[N+]1(C)[C@@H]2CC[C@H]1C[C@@H](OC(=O)C(CO)c1ccccc1)C2 (stereo not given in full) [Methylatropine nitrate],-0.568
8,C[C@]12CC[C@H](O)C[C@H]1CC[C@@H]1[C@@H]2C[C@@H](O)[C@]2(C)[C@@H](C3=CC(=O)OC3)CC[C@]12O [Digoxigenin],-2.51 (active)
9,C[CH2][Hg][S]c1ccccc1C(=O)[O-].[Na+] [Thimerosal],-8.21 (active)
10,C[C@]12CC[C@@H](O)C[C@@H]1CC[C@@H]1[C@@H]2CC[C@]2(C)C(=O)CC[C@@H]12 [Androsterone],0.981
11,C[C@]12CCC(=O)C=C1C=C[C@@H]1[C@@H]2CC[C@@]2(C)[C@H]1CC[C@@]2(O)CCC(=O)O [Canrenoic acid potassium salt],1.33
12,C#C[C@]1(O)CC[C@H]2[C@@H]3CCC4=CC(=O)CCC4=C3C=C[C@@]21CC [Gestrinone],0.545
13,CO[C@]12C[C@@H](COC(=O)c3cncc(Br)c3)CN(C)[C@@H]1Cc1cn(C)c3cccc2c13 [Nicergoline],-0.703
14,CC(CCc1ccccc1)NC(C)C(O)c1ccc(O)cc1 (stereo not given) [Nylidrin],0.555
15,C[C@]12CC[C@H](O)C[C@H]1CC[C@@H]1[C@@H]2CC[C@]2(C)[C@@H](C3=CC(=O)OC3)CC[C@]12O [Digitoxigenin],-2.06 (active)
16,C[C@]12CC[C@H](O)C[C@@H]1CC[C@@H]1[C@@H]2CC[C@]2(C)C(=O)CC[C@@H]12 [Epiandrosterone],-0.588
17,COc1cc2c(c(OC)c1OC)-c1ccc(OC)c(=O)cc1[C@@H](NC(C)=O)CC2 [Colchicine],-1.18
18,COc1cc([C@@H]2c3cc4c(cc3[C@H](O)[C@H]3COC(=O)[C@H]23)OCO4)cc(OC)c1OC [Podophyllotoxin],-2.43 (active)
19,C[C@]12CC[C@@H](O)C[C@H]1CC[C@@H]1[C@@H]2CC[C@]2(C)C(=O)CC[C@@H]12 [3-alpha-Hydroxy-5-beta-androstan-17-one],-0.529
20,CC(=O)NC1CCSC1=O (racemic) [N-Acetyl-DL-homocysteine Thiolactone],-0.247
